Consider four molecules from PubChem BioAssay (EPA / NIEHS).

Results filed as inconclusive are left out. The source holds several records for some structures; these can differ, active in one and inactive in another. Active and inactive are the calls of the source. How the source made its calls, unless noted: active means hit-call score of the fitted dose curve at least 0.9, where 1 is the maximum; inactive means score below 0.9.

Experiment [1] is described as follows: ATG_PXRE_CIS: Attagene CIS-FACTORIAL HepG2 Assay for human Pregnane X Receptor Element (PXRE) (AID 2282957). The following applies: HepG2 Attagene CIS-FACTORIAL PXRE reporter, mRNA; actives raise or lower the signal. In outline:
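HepG2 cells transiently transfected with cis-regulated multiple reporter transcription units; endogenous factor activity measured as reporter mRNA 24 h after dosing. RT-PCR, fluorescent primer extension, HpaI digestion, capillary electrophoresis; bidirectional fit versus DMSO baseline.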

Experiment [2] in a line: ATG_PPRE_CIS: Attagene CIS-FACTORIAL HepG2 Assay for human Peroxisome Proliferator-activated Response Element (PPRE) (AID 2282958). To be noted: HepG2 PPRE cis-element reporter, Attagene transcription factor profiling; actives raise or lower the signal. In outline: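 HepG2, transient MRTU transfection (cis promoter elements, endogenous TFs). 24 h dosing. RNA → oligo(dT) RT → PCR → 6-FAM primer extension → HpaI digest → CE. Bidirectional fit vs DMSO.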

The nature of experiment [3]: ATG_RORE_CIS: Attagene CIS-FACTORIAL HepG2 Assay for human RAR-related Orphan Receptor Element (RORE) (AID 2282959). To be noted: HepG2 Attagene cis-factorial RORE reporter, mRNA; actives raise or lower the signal. In outline:
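Transient MRTU transfection of human HepG2 liver cells (FuGene 6); 24 h compound exposure; TriZol RNA, oligo(dT) RT, PCR, FAM labeling, HpaI cut, CE fragment analysis. DMSO = negative control/baseline.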

The nature of experiment [4]: ATG_Sox_CIS: Attagene CIS-FACTORIAL HepG2 Assay for human SRY-box transcription factor (SOX) (AID 2282960). The following applies: HepG2 Attagene cis-factorial SOX reporter, mRNA; actives raise or lower the signal. In outline:
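Endogenous factor activity in human liver HepG2 cells carrying transfected cis-regulated reporter units. RNA taken 24 h post-dose, reverse-transcribed, PCR-amplified and sized by capillary electrophoresis. Gain or loss of signal fitted relative to DMSO.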

The target in experiment [5] is Transcription factor Sp1 (Homo sapiens) (UniProt P08047). Nature of the experiment: ATG_Sp1_CIS: Attagene CIS-FACTORIAL HepG2 Assay for human Specificity Protein 1 (Sp1) (AID 2282961). The following applies: HepG2 Sp1 cis-reporter transcription, actives raise or lower the signal. The method in brief: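 Transient MRTU-transfected HepG2, 24 h compound exposure. Total RNA → oligo(dT) RT → PCR of reporter → 6-FAM primer extension → HpaI digest → CE. Endpoint fitted both directions vs DMSO.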

The nature of experiment [6]: ATG_SREBP_CIS: Attagene CIS-FACTORIAL HepG2 Assay for human Sterol Regulatory Element Binding (SREBP) (AID 2282962). To be noted: HepG2 Attagene cis-factorial SREBP reporter, mRNA; actives raise or lower the signal. The method in brief: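 Transfected HepG2 (cis-regulated reporter library, endogenous TFs) → compound 24 h → total RNA → oligo(dT) RT → reporter-specific PCR → FAM primer extension, HpaI cut → CE fluorescence. Fit bidirectional vs DMSO.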

The target of experiment [7] is Signal transducer and activator of transcription 3 (Homo sapiens) (UniProt P40763). Nature of the experiment: ATG_STAT3_CIS: Attagene CIS-FACTORIAL HepG2 Assay for human Signal Transducer and Activator of Transcription 3 (STAT3) (AID 2282963). To be noted: HepG2, Attagene cis-factorial STAT3 reporter transcription; actives raise or lower the signal. In outline: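 HepG2 cells transiently transfected with multiple cis-element-driven reporter units report endogenous transcription factor activity. After 24 h compound exposure, reporter mRNA is measured by RT-PCR, 6-FAM labelling, HpaI digestion and capillary electrophoresis. Fitted bidirectionally versus DMSO.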

Experiment [8] is described as follows: ATG_TA_CIS: Attagene CIS-FACTORIAL HepG2 Assay for human TA Basal Promoter (AID 2282964). To be noted: HepG2 Attagene CIS-factorial TA basal promoter reporter; actives raise or lower the signal. The method in brief:
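Read-out: fluorescent reporter-transcript fragments resolved by capillary electrophoresis after RT-PCR and HpaI digestion. Source: HepG2 cells carrying transiently transfected multi-reporter cis constructs, treated 24 h. Endpoint fitted bidirectionally relative to DMSO.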

The nature of experiment [9]: ATG_TCF_b_cat_CIS: Attagene CIS-FACTORIAL HepG2 Assay for human T-Cell-Factor with beta-catenin (TCF/b-cat) (AID 2282965). To be noted: HepG2 TCF/beta-catenin cis-reporter transcription, actives raise or lower the signal. The method in brief:
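HepG2, transient MRTU transfection, cis-element-driven reporters (endogenous TFs). 24 h compound exposure. Readout: reporter mRNA by RT-PCR + 6-FAM primer extension, HpaI digest, capillary electrophoresis. Gain/loss fit vs DMSO baseline.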

Experiment [10] is described as follows: ATG_TAL_CIS: Attagene CIS-FACTORIAL HepG2 Assay for human TAL Basal Promoter (AID 2282966).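 Further: background control endpoint measuring basal TAL promoter reporter mRNA not a specific factor.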 To be noted: HepG2 Attagene cis-factorial TAL promoter reporter; actives raise or lower the signal. In outline:
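HepG2 cells were transiently transfected with promoter-driven multiplexed reporter units and dosed for 24 h. Reporter mRNA was measured by RT-PCR with capillary electrophoresis fluorescence; bidirectional fits used DMSO as baseline, serving as a background control.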

Experiment [11] in a line: ATG_TGFb_CIS: Attagene CIS-FACTORIAL HepG2 Assay for human Transforming Growth Factor (TGF) (AID 2282967). To be noted: HepG2 Attagene CIS TGFb reporter, mRNA transcription; actives raise or lower the signal. The method in brief:
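Transient MRTU transfection of HepG2 (FuGene 6). Dose 24 h. TriZol RNA, oligo(dT) RT, PCR, 6-FAM primer extension, HpaI cut, CE. Bidirectional fit, DMSO = baseline.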

Experiment [12] is described as follows: ATG_VDRE_CIS: Attagene CIS-FACTORIAL HepG2 Assay for human Vitamin D Receptor Element (VDRE) (AID 2282968). The following applies: HepG2 VDRE cis-reporter transcription, actives raise or lower the signal. In outline: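 Transiently transfected HepG2 cells carrying cis-regulated reporter transcription units were exposed for 24 h. Reporter mRNA was measured by RT-PCR with fluorescent labelling and capillary electrophoresis, and fitted in both directions against DMSO.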

The target in experiment [13] is Nuclear receptor subfamily 1 group I member 3 (Homo sapiens) (UniProt Q14994). The experiment can be described thus: ATG_CAR_TRANS: Attagene TRANS-FACTORIAL HepG2 Assay for human Constitutive Androstane Receptor (CAR) (AID 2282969; active means hit-call score of the fitted dose curve at least 0.9, where 1 is the maximum;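 further: activators raise reporter mRNA above DMSO so AC50 marks induction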). The following applies: HepG2 Attagene TRANS-FACTORIAL CAR reporter. In outline: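 HepG2 cells transiently transfected with GAL4-UAS reporter units; TRANS format reads activity of exogenous chimeric NR-Gal4 protein. After 24 h dosing, reporter mRNA quantified by RT-PCR, 6-FAM labelling and capillary electrophoresis; gain of signal fitted against DMSO.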

Experiment [14] has as its target X-box-binding protein 1 (Homo sapiens) (UniProt P17861). The experiment can be described thus: ATG_Xbp1_CIS: Attagene CIS-FACTORIAL HepG2 Assay for human X-box Binding Protein 1 (XBP1) (AID 2282972). The following applies: HepG2 XBP1 cis-element reporter, Attagene multiplex; actives raise or lower the signal. In outline:
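HepG2, transient MRTU transfection (cis-promoter driven), 24 h compound exposure. Total RNA → oligo(dT) RT → PCR → 6-FAM labeling → HpaI cut → CE. Bidirectional fit vs DMSO.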

A short description of experiment [15]: ATG_M_19_TRANS: Attagene TRANS-FACTORIAL HepG2 Assay for M19 Transcription Factor (Internal Marker) (AID 2282974; active means hit-call score of the fitted dose curve at least 0.9, where 1 is the maximum). To be noted: HepG2 Attagene TRANS-FACTORIAL M19 internal marker reporter. In outline: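 Fluorescence of 6-FAM-labelled reporter cDNA fragments, separated by capillary electrophoresis, served as the readout. These derived from HepG2 cells carrying transfected GAL4-UAS reporter units after 24 h dosing, with DMSO as negative control.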

Experiment [16] is described as follows: ATG_GAL4_TRANS: Attagene TRANS-FACTORIAL HepG2 Assay for GAL4 (Internal Marker) (AID 2282976; active means hit-call score of the fitted dose curve at least 0.9, where 1 is the maximum). To be noted: HepG2 Attagene TRANS GAL4 internal marker reporter. The method in brief:
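HepG2 cells transiently transfected with multiplexed GAL4-UAS reporter constructs were dosed for 24 h. Reporter mRNA was measured by RT-PCR, 6-FAM primer extension, HpaI digestion and capillary electrophoresis, and gain of signal was fitted relative to DMSO.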

The target in experiment [17] is Estrogen receptor (Homo sapiens) (UniProt P03372). Nature of the experiment: ATG_ERa_TRANS: Attagene TRANS-FACTORIAL HepG2 Assay for human Estrogen Receptor alpha (ERa) (AID 2282970; active means hit-call score of the fitted dose curve at least 0.9, where 1 is the maximum). To be noted: HepG2 Attagene TRANS ERa GAL4 reporter, mRNA. The method in brief: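 HepG2 cells transiently transfected with multiplexed GAL4-UAS reporter units; ERa activity read via exogenous chimeric NR-Gal4 protein. After 24 hour compound exposure, reporter mRNA measured by RT-PCR with 6-FAM labelling and capillary electrophoresis; gain-of-signal fitted relative to DMSO.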

Experiment [18] has as its target Steroid hormone receptor ERR1 (Homo sapiens) (UniProt P11474). Nature of the experiment: ATG_ERRa_TRANS: Attagene TRANS-FACTORIAL HepG2 Assay for human Estrogen-Related Receptor alpha (ERRa) (AID 2282971; active means hit-call score of the fitted dose curve at least 0.9, where 1 is the maximum). To be noted: HepG2 Attagene TRANS reporter, ERRa transactivation. In outline: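 HepG2 cells transiently transfected with multiplexed GAL4-UAS reporter units reading chimeric ERRa-Gal4 activity; 24 h compound exposure. Reporter mRNA measured by RT-PCR, 6-FAM labelling, HpaI digest and capillary electrophoresis; gain of signal fitted versus DMSO baseline.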

Experiment [19] addresses Estrogen-related receptor gamma (Homo sapiens) (UniProt P62508). Nature of the experiment: ATG_ERRg_TRANS: Attagene TRANS-FACTORIAL HepG2 Assay for human Estrogen-Related Receptor gamma (ERRg) (AID 2282977; active means hit-call score of the fitted dose curve at least 0.9, where 1 is the maximum;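 further: hits increase reporter signal over DMSO so potencies reflect activators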). To be noted: HepG2 Attagene TRANS reporter, ERRg transactivation. The method in brief:
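Transfect HepG2 with multiple GAL4-UAS reporter transcription units; dose chemicals 24 h; isolate RNA, reverse-transcribe with oligo(dT), PCR-amplify, label with 6-FAM, digest with HpaI; size fragments by capillary electrophoresis. DMSO serves as negative control.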

Experiment [20] concerns the target Glucocorticoid receptor (Homo sapiens) (UniProt P04150). Nature of the experiment: ATG_GR_TRANS: Attagene TRANS-FACTORIAL HepG2 Assay for human Glucocorticoid Receptor (GR) (AID 2282978; active means hit-call score of the fitted dose curve at least 0.9, where 1 is the maximum;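 further: activators score as hits since higher reporter transcript over DMSO is fitted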). To be noted: HepG2 Attagene TRANS GR reporter, mRNA transcription. The method in brief:
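Fluorescent capillary-electrophoresis quantitation of reporter mRNA is the readout, taken 24 h after dosing human HepG2 cells carrying transiently transfected GAL4-UAS reporter units activated by chimeric NR-GAL4 fusions; activity scored as induction over DMSO.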

Chain of Glucocorticoid receptor (Homo sapiens) (P04150 whole entry, looked up, the tested form may be a part): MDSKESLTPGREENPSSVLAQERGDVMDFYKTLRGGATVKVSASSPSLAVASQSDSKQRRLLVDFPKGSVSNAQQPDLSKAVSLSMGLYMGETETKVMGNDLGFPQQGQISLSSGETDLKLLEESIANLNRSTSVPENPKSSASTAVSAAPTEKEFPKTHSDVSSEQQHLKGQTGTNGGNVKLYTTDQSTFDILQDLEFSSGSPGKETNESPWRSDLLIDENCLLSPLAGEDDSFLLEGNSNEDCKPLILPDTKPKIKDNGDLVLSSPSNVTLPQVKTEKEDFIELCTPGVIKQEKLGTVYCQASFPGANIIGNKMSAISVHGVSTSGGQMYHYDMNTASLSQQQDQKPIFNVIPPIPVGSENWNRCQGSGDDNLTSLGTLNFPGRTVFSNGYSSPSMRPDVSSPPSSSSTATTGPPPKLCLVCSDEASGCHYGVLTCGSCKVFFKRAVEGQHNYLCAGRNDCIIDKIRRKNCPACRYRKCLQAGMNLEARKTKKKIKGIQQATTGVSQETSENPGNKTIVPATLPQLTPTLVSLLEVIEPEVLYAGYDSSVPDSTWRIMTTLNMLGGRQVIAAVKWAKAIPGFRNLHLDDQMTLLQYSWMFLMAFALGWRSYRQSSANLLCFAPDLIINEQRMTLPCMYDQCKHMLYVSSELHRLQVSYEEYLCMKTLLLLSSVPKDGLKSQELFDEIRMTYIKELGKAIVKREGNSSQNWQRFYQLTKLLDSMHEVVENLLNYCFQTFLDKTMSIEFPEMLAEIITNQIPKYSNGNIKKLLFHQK
Chain of Transcription factor Sp1 (Homo sapiens) (P08047 whole entry, looked up): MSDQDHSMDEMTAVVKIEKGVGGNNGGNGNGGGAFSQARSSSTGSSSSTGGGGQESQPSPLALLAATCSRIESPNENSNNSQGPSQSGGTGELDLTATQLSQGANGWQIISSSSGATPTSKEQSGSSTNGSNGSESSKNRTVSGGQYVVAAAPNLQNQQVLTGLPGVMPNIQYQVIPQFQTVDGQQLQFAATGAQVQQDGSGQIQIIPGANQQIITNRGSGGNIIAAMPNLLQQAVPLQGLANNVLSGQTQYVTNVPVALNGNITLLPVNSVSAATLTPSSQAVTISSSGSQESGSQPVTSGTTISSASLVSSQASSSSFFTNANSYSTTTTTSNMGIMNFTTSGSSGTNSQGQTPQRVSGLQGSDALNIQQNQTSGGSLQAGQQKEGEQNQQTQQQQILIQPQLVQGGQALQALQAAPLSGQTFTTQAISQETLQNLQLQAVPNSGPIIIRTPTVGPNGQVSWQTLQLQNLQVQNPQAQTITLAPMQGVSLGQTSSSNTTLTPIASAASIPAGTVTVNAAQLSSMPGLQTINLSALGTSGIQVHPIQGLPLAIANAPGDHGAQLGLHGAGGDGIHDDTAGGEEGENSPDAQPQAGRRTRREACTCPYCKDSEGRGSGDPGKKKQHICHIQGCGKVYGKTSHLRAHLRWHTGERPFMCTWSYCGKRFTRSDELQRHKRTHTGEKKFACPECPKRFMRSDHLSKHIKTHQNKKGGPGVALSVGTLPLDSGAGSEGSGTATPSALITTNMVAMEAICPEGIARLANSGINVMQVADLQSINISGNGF
Chain of Signal transducer and activator of transcription 3 (Homo sapiens) (P40763 whole entry, looked up): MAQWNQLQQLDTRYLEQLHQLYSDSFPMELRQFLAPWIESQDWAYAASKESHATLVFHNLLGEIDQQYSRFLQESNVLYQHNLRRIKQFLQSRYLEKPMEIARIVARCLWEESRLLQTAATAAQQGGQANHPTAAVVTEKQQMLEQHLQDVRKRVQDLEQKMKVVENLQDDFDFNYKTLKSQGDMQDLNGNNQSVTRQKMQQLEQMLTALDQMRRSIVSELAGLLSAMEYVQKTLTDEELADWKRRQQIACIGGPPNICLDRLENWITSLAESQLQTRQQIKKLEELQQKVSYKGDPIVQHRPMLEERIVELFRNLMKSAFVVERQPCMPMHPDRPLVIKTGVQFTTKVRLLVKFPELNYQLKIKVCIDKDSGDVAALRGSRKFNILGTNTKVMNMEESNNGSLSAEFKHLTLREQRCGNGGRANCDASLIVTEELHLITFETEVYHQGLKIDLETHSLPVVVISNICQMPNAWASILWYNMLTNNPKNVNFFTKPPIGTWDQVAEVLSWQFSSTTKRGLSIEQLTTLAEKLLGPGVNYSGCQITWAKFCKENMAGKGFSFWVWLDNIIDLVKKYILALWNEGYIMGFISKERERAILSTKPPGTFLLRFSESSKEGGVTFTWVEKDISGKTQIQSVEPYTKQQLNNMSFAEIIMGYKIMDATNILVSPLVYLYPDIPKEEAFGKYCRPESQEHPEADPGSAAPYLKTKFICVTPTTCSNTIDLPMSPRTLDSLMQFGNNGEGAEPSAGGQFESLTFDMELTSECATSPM
Chain of X-box-binding protein 1 (Homo sapiens) (P17861 whole entry, looked up): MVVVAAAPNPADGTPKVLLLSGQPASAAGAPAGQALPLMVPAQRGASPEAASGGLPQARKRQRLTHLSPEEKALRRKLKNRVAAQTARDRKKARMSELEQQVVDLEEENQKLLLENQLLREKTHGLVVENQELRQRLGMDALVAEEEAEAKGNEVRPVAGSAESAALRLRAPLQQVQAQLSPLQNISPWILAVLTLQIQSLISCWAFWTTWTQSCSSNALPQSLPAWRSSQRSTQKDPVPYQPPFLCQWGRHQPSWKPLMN
Chain of Nuclear receptor subfamily 1 group I member 3 (Homo sapiens) (Q14994 whole entry, looked up, the tested form may be a part): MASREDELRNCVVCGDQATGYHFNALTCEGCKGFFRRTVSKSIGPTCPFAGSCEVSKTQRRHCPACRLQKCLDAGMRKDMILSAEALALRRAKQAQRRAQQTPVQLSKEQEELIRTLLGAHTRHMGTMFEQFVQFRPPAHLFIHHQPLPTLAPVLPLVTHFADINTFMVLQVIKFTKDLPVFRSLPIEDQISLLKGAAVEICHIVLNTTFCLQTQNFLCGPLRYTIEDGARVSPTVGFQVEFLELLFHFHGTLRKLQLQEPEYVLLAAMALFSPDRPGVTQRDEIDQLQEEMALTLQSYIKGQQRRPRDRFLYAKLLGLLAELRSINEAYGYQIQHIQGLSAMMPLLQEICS
Chain of Estrogen receptor (Homo sapiens) (P03372 whole entry, looked up, the tested form may be a part): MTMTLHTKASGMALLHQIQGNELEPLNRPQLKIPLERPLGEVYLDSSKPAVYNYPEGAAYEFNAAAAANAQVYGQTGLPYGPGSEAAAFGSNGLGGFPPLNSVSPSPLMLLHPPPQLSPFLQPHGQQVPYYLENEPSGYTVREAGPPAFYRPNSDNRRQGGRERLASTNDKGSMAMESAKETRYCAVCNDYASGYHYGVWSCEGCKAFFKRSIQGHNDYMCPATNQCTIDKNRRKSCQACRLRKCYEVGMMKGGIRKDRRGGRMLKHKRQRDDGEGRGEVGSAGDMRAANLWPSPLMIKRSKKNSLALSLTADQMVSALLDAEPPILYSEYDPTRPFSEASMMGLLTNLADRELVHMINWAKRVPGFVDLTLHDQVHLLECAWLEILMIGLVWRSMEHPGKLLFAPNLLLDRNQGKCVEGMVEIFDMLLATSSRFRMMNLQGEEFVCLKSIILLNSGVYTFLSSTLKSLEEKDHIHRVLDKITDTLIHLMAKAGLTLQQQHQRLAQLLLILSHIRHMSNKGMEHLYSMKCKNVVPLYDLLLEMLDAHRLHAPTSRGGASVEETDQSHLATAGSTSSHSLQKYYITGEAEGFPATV
Chain of Steroid hormone receptor ERR1 (Homo sapiens) (P11474 whole entry, looked up, the tested form may be a part): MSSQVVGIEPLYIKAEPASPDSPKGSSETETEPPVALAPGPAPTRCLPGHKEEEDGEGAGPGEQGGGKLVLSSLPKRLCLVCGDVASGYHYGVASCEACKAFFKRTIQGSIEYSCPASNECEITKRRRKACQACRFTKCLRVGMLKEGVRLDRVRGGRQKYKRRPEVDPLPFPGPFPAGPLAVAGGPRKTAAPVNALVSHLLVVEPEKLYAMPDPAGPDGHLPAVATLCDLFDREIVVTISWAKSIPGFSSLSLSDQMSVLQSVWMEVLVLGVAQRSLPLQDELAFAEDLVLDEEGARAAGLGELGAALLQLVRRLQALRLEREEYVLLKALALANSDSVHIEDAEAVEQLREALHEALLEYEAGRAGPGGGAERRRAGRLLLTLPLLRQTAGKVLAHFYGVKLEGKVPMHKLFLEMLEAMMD
Chain of Estrogen-related receptor gamma (Homo sapiens) (P62508 whole entry, looked up, the tested form may be a part): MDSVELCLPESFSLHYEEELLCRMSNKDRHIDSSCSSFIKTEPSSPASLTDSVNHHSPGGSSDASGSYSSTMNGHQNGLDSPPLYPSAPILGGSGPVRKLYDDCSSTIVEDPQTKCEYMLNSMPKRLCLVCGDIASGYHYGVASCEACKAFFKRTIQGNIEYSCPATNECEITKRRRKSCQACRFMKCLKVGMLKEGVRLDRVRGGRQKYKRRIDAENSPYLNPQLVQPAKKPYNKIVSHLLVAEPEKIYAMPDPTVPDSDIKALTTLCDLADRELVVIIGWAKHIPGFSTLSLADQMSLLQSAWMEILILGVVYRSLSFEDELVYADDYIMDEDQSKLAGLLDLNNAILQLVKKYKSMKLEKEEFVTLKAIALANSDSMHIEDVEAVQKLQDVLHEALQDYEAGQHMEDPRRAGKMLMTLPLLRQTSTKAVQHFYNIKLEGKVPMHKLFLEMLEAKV

Take `CC(C)[C@@H]1CC[C@@H](C)C[C@H]1O`: the molecule was classed as inactive in [1], in [2], in [3], in experiment [4], in [5] and in experiment [6]. The molecule was called inactive in experiment [7], in experiment [8], in experiment [9], in [10], in experiment [11] and in experiment [12]. Further, the call in experiment [13], in [14], in experiment [15] and in [16] was inactive.
For `COCN(COC)c1nc(N(COC)COC)nc(N(COC)COC)n1`, the AC50 (in general, the midpoint of the concentration-response curve, whichever way the signal moves) in experiment [1] was 45.3 µM (active); in experiment [17] it was 49.3 µM (active). Also, the call in experiment [2], in experiment [3], in experiment [4], in experiment [5], in [6] and in experiment [7] was inactive. Further, the result in experiment [8], in experiment [9], in [10], in [11], in [12] and in experiment [13] was inactive. The molecule was classed as inactive in experiment [14].
`FC(OC(F)(F)C(F)(F)C(F)(F)F)C(F)(F)F` (centres undefined): the molecule was classed as inactive in experiment [1], in experiment [2], in experiment [3], in [4], in [5] and in [6]. Also, the result in experiment [7], in [8], in experiment [9], in experiment [10], in [11] and in [12] was inactive. For the same molecule, the result in experiment [13], in [17], in experiment [18], in [14], in [15] and in [16] was inactive. Besides, the molecule was called inactive in experiment [19] and in experiment [20].
Turning to `CNNCc1ccc(C(=O)NC(C)C)cc1`, the half-maximal activity concentration (AC50) in experiment [1] is 25.7 µM (active). Further, the molecule was classed as inactive in [1], in [4], in [5], in experiment [6], in experiment [8] and in experiment [9]. The result in [10], in experiment [11], in [12], in experiment [14], in experiment [15] and in [20] was inactive.
